PubChem BioAssay
Calls of active or inactive are those of the source. No rule for the calls is given here.

Biological target: Pantothenate synthetase (Mycobacterium tuberculosis (strain ATCC 25618 / H37Rv)) (UniProt P9WIL5)
Experiment: Coupled enzyme confirmation of inhibitors against recombinant Mtb PanC (AID 375);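 also: 0% = full reaction with vehicle and 100% = no enzyme background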
Details: coupled enzyme assay; at 10 µM, active compounds read high

Pantothenate synthetase (Mycobacterium tuberculosis (strain ATCC 25618 / H37Rv)), sequence (P9WIL5 whole entry, looked up): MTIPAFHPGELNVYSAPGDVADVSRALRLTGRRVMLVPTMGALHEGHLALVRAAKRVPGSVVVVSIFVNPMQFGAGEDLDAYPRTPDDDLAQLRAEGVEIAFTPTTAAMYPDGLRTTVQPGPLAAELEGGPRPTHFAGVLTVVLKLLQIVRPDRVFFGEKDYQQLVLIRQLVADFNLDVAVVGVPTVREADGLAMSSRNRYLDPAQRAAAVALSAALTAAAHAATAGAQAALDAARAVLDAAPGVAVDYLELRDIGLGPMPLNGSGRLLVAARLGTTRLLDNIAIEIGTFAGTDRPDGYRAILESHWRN

With `CC(C)(C)C(O)C(Oc1ccc(Cl)cc1)n1cncn1` (stereo not given) as the compound, how does the inhibition read?
Its inhibition is 9% (inactive).

`COc1cc(/C=N/n2cnnc2)ccc1OC(=O)N(C)C` was tested. Which inhibition did it give?
The inhibition was 6% (inactive).

How did the inhibition turn out when `Nc1ccnn1C1CCNCC1` was run?
The inhibition was 2% (inactive).

With `COC(=O)c1c(C)n(Cc2ccc3c(c2)OCO3)c2ccc(O)cc12` as the compound, how does the inhibition read?
Its inhibition is 6% (inactive).

With `O=C(c1ccc(CS(=O)(=O)c2ccccc2)o1)N1CCC2(CC1)OCCO2` as the compound, how does the inhibition read?
Its inhibition is 0% (inactive).

`COc1cc(C2NCc3ccccc3-n3cccc32)ccc1O` (stereo not given) was tested. Which inhibition did it give?
Its inhibition is 0% (inactive).

Which inhibition does the source give for `COc1ccc(CN2CCN(C(=O)Cc3ccccc3)CC2)c(OC)c1` here?
Its inhibition is 0% (inactive).

For `CC(C)OC(=O)c1c(N)n(CC2CCCO2)c2nc3ccccc3nc12` (stereo not given), which inhibition is on record?
The inhibition was 5% (inactive).

Which inhibition does the source give for `O=C(c1sc2ccccc2c1Cl)N1CCC2(CC1)OCCO2` here?
The inhibition was 0% (inactive).

For `CSc1ccc(C(=O)C(C)(C)N2CCOCC2)cc1`, which inhibition is on record?
The inhibition was 0% (inactive).

With `CCCCCCC(N)CC(=O)O` (stereo not given) as the compound, how does the inhibition read?
Its inhibition is 0% (inactive).

How did the inhibition turn out when `CC(C)(C)OC(=O)c1c(N)n(Cc2ccco2)c2nc3ccccc3nc12` was run?
The inhibition was 3% (inactive).

For `c1cncc(CNC2=NCCCCC2)c1`, which inhibition is on record?
The inhibition was 1% (inactive).

How did the inhibition turn out when `COc1ccccc1-n1c(O)c(C=NCc2ccc3c(c2)OCO3)c(=O)[nH]c1=O` was run?
The inhibition was 7% (inactive).

`O=C(CCCOc1ccc(Cl)cc1Cl)N1CCC2(CC1)OCCO2` was tested. Which inhibition did it give?
The inhibition was 0% (inactive).

Which inhibition does the source give for `Cc1oc2ccc(OC(=O)N(C)C)cc2c1C(=O)OC(C)C` here?
Its inhibition is 0% (inactive).

`Oc1ccc(C2NCc3ccccc3-n3cccc32)cc1Cl` (stereo not given) was tested. Which inhibition did it give?
Its inhibition is 0% (inactive).

`O=c1[nH]c(=O)n(-c2ccc(F)cc2)c(O)c1C=Nc1ccccc1N1CCCC1` was tested. Which inhibition did it give?
Its inhibition is 8% (inactive).

For `CCOC(=O)C1CCCCC12C(C#N)=C(N)Oc1n[nH]c(C)c12` (stereo not given), which inhibition is on record?
Its inhibition is 0% (inactive).

How did the inhibition turn out when `COCCOC(=O)C1=C(N)Oc2c(c(=O)oc3ccccc23)C1c1ccncc1` (stereo not given) was run?
The inhibition was 10% (inactive).

How did the inhibition turn out when `CCN1CCN(c2ncnc3ccc(Br)cc23)CC1` was run?
Its inhibition is 0% (inactive).

How did the inhibition turn out when `CCOP(=S)(OCC)c1ccc(N(C)C)cc1` was run?
The inhibition was 0% (inactive).

How did the inhibition turn out when `NC(=O)CSP(=O)(c1ccccc1)c1ccccc1` was run?
The inhibition was 0% (inactive).

For `Nc1ccc(C2(c3ccc(N)cc3)CN3CCC2CC3)cc1`, which inhibition is on record?
The inhibition was 0% (inactive).

`CN(C)c1cc(N)c2c(n1)CCC2` (tested in a mixture with another compound) was tested. Which inhibition did it give?
The inhibition was 0% (inactive).

`CCOc1ccc(-n2c(O)c(C=NCCN3CCNCC3)c(=O)[nH]c2=O)cc1` was tested. Which inhibition did it give?
Its inhibition is 3% (inactive).

For `CC(=NCCCO)c1c(O)n(Cc2ccccc2)c(=O)[nH]c1=O`, which inhibition is on record?
Its inhibition is 0% (inactive).

With `Cc1cc(N2C(=O)C3CCCN3C2c2cccc(Cl)c2)no1` (stereo not given) as the compound, how does the inhibition read?
Its inhibition is 4% (inactive).

How did the inhibition turn out when `COc1ccc(S(=O)(=O)NC(CC(=O)N2CCC3(CC2)OCCO3)c2ccco2)cc1` (stereo not given) was run?
Its inhibition is 0% (inactive).

Which inhibition does the source give for `COc1ccccc1N1CCN(Cc2c(F)cccc2F)CC1` here?
The inhibition was 1% (inactive).

Which inhibition does the source give for `CSc1ccc(CNC2CN3CCC2CC3)cc1` (stereo not given) here?
The inhibition was 0% (inactive).

Which inhibition does the source give for `Cc1ccc(C)c(NC2=NCCCS2)c1` here?
The inhibition was 0% (inactive).

`CC1=C(C(=O)OC(C)C)[C@]2(C(=O)N(CC(N)=O)c3ccccc32)C(C#N)=C(N)O1` was tested. Which inhibition did it give?
Its inhibition is 3% (inactive).

With `CCCCn1c(O)c(C(C)=NCCc2ccccc2)c(=O)[nH]c1=O` as the compound, how does the inhibition read?
Its inhibition is 0% (inactive).

With `O=C1C2CCCN2C(c2ccc(Cl)c(Cl)c2)N1c1ccccn1` (stereo not given) as the compound, how does the inhibition read?
The inhibition was 0% (inactive).

For `COC(=O)CC1(Cc2ccccc2)C(=O)NC(=O)NC1=O`, which inhibition is on record?
Its inhibition is 0% (inactive).

`Cc1ccc(S(=O)(=O)Cc2ccc(C(=O)N3CCC4(CC3)OCCO4)o2)cc1` was tested. Which inhibition did it give?
Its inhibition is 0% (inactive).

How did the inhibition turn out when `O=C1CC(N2CCC(n3c(=O)[nH]c4ccccc43)CC2)C(=O)N1c1ccc(F)cc1` (stereo not given) was run?
The inhibition was 5% (inactive).

Which inhibition does the source give for `CCOc1cc2[nH]c(=S)n(CCCC(=O)N3CCC4(CC3)OCCO4)c(=O)c2cc1OCC` here?
The inhibition was 0% (inactive).

For `CC(=NCc1ccc2c(c1)OCO2)c1c(O)n(C)c(=O)n(C)c1=O`, which inhibition is on record?
The inhibition was 6% (inactive).
